# L3MBTL1 inh = qHTS Assay for the Inhibitors of L3MBTL1. hit rate 0.66% among 230,000. AlphaScreen L3MBTL1–H3K9me1 peptide binding. Potency, µM (top dose mostly 57.1 µM), inactives show at the top dose activity, negative = inhibition, actives largely listed as inhibitors. Lethal(3)malignant brain tumor-like protein 1 (Homo sapiens), Q9Y468; note: potency is the fitted concentration of half-maximal effect; % is set by controls: 0 for no effect and ±100 for the full control effect; nearly all actives have a fitted effect of over 60% in size
#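 Read-out is AlphaScreen signal from streptavidin donor and nickel chelate acceptor beads (10 ug/mL final each) bridging L3MBTL1 (50 nM) and biotinylated K9-monomethylated H3(1-15) peptide (75 nM), after 30 min compound exposure at room temperature.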
# HP1b binding inh = HTS for Inhibitors of HP1-beta Chromodomain Interactions with Methylated Histone Tails; Chromobox protein homolog 1 (Homo sapiens), P83916; AlphaScreen HP1-beta / biotin-H3K9me3 peptide binding; Potency, µM (top dose mostly 114 µM), without a hit: at the highest dose activity change, negative = inhibition, usual class: inhibitors; hit rate 0.56% among 390,000; AID 540317, 2011; note: potency is the fitted concentration of half-maximal effect; nearly all actives have a fitted effect of over 70% in size
#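 AlphaScreen: HP1-beta (50 nM) preformed 30 min with biotin-H3(1-18)K9me3 peptide (50 nM) in PBS pH 7.4, 0.01% Tween-20. Compound added for 30 min at RT, then streptavidin donor/nickel chelate acceptor beads (10 ug/mL) for 30 min.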
# G9a inh = qHTS Assay for Inhibitors of Histone Lysine Methyltransferase G9a. G9a H3K9 monomethylation, AlphaScreen, 2 h. Potency, µM (series often up to 102 µM), inactives show at the highest dose activity, negative = inhibition, usual class: inhibitors. hit rate 8.8% among 350,000; note: potency is the fitted concentration of half-maximal effect; % is set by controls: 0 for no effect and ±100 for the full control effect; nearly all actives have a fitted effect of over 75% in size
#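 Step 1: enzyme (final 20 nM) with compound, 15 min RT. Step 2: substrate peptide 500 nM and SAM 20 uM, 2 h RT. Step 3: anti-H3K9me1 antibody and AlphaScreen beads, 10 min, then plate read.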
# PI5P4Ka inh = qHTS for Inhibitors of phosphatidylinositol 5-phosphate 4-kinase (PI5P4K) | PI5P4Kalpha enzyme, ADP-Glo luminescence, 60 min; stronger effect = lower value | max response, % | hit rate 1.2% among 330,000; active = max response of -50% or lower; inconclusive = between -30% and -50%; inactive = -30% or higher; note: value at the top dose of about 77 µM; % is set by controls: 0 for no effect and ±100 for the full control effect
#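 Quantitative HTS of the MLSMR library against PI5P4Kalpha with substrate. ATP added last at 5 microM final; room temperature, 60 minutes. Remaining ATP depleted, ADP converted and read as luminescence.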
# JMJD2A Tudor inh = qHTS Assay for Inhibitors of JMJD2A-Tudor Domain. Lysine-specific demethylase 4A (Homo sapiens), O75164. AlphaScreen JMJD2A-Tudor / H3K4me3 peptide binding. Potency, µM (top dose mostly 114 µM), for the others: at the top dose activity change, negative = inhibition, usual class: inhibitors. hit rate 4.4% among 390,000; note: potency is the fitted concentration of half-maximal effect; % is set by controls: 0 for no effect and ±100 for the full control effect; nearly all actives have a fitted effect of over 50% in size
# Target sequence (O75164 whole entry, looked up, the tested form may be a part): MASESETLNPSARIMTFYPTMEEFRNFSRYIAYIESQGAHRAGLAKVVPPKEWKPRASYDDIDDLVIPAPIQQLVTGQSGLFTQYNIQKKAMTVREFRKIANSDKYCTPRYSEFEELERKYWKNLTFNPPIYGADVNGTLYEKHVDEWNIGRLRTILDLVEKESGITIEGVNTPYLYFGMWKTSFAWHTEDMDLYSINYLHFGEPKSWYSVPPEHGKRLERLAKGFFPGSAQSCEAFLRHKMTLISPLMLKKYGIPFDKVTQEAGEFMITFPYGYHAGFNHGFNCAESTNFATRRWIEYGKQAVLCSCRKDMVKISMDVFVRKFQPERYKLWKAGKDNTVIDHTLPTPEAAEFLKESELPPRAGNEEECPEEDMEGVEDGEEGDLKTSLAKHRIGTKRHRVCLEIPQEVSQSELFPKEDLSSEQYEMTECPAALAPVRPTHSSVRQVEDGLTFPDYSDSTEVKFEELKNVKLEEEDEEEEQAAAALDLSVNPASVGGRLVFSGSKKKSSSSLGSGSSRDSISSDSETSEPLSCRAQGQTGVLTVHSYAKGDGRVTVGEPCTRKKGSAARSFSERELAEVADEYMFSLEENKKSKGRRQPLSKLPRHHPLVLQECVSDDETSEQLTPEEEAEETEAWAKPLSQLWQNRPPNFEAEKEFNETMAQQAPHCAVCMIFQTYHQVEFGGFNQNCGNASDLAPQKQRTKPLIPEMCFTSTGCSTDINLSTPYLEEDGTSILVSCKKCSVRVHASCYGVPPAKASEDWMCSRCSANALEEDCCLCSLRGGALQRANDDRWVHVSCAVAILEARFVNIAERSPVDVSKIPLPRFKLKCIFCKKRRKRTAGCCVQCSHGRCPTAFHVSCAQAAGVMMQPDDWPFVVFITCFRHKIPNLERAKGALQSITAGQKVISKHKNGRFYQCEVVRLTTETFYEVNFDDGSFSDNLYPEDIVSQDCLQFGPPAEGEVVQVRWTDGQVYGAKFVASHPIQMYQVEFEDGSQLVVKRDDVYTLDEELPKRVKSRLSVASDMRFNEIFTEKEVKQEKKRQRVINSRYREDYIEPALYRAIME
# BAZ2B block = qHTS Assay for Inhibitors of BAZ2B; AID 504333, 2011; Bromodomain adjacent to zinc finger domain protein 2B (Homo sapiens), Q9UIF8; hit rate 4.4% among 360,000; AlphaScreen BAZ2B-H3K14Ac peptide displacement; Potency, µM (doses to about 114 µM), inactives show top-dose activity change, negative = inhibition, hits mostly inhibitors; note: potency is the fitted concentration of half-maximal effect; % is set by controls: 0 for no effect and ±100 for the full control effect; nearly all actives have a fitted effect of over 60% in size
#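 AlphaScreen displacement: compounds (up to 110uM) incubated 30 min at room temperature with a preformed 50 nM BAZ2B/50 nM biotinylated H3K14Ac peptide complex in PBS pH 7.4 with Tween-20. Donor and acceptor beads at 10 ug/mL final added, 20 min light-protected before reading.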
# The depositor's hits bear a star; ? = inconclusive; . = not tested or not shown; [ ] = dose if it differs, or a comment. Only some compounds are listed: those with a hit (about 11% of all), similar ones and a draw of the others. Unless noted, calls come from the whole dose curve; as a rule, active = well fitted inhibition curve with a large enough effect; inconclusive = small, poorly fitted or top-dose-only effect; inactive = no such curve, though single readings can be large or run the other way.
SMILES,L3MBTL1 inh,HP1b binding inh,G9a inh,PI5P4Ka inh,JMJD2A Tudor inh,BAZ2B block
CCOC(=O)c1cc(C(=O)Nc2sc3c(c2C#N)CCCC3)nn1C,.,-7%,11µM*,-10,-12%,17%
Fc1ccccc1OCCn1c(=S)[nH]c2ccccc21,?,33%,7.1µM*,6,?,-37%
Cc1cc(C)c(C)c(S(=O)(=O)N2CCN(S(=O)(=O)c3ccc4c(c3)OCCO4)CC2)c1C,.,.,.,.,-32%,.
Cn1c(=O)n(-c2ccc3c(c2)OCO3)c2nc(-c3ccccc3)nc(C(N)=O)c21,.,11%,?,.,?,?
OCCN(CC#CC(O)(c1ccccc1)c1ccccc1)CCO,1%,21%,32µM*,5,-4%,?
CNC(=O)COC(=O)c1c2c(nc3ccccc13)CCC2,?,11%,.,?,?,50µM*
CCC(=O)Nc1ccc(NC(=O)Cc2ccccc2)cn1,6%,16%,56µM*,-1,-4%,?
CC(C(=O)NCCN1CCOCC1)(c1ccccc1)c1ccccc1,7%,10%,-7%,0,-12%,-16%
Cc1ccc(C(c2nnnn2C2CCCC2)N2c3ccccc3CC2C)cc1 (stereo unspecified),-7%,26%,71µM*,2,-17%,-11%
Cc1ncc(CO)c(/C=N/NC(=O)c2cc(Br)ccc2O)c1O,.,39%,-40%,1,79µM*,11µM*
O=C(C=Cc1ccccc1)Nc1ccccc1,.,14%,.,-8,-11%,.
COc1ccc(-c2nn3c(-c4ccccc4)nnc3s2)cc1,-5%,-1%,?,-27,-22%,?
O=C(COc1ccc(F)cc1)Nc1ccccc1OCc1cc(=O)n2ccccc2n1,.,14%[57 µM],4%[59 µM],.,-12%,9%
COc1cc(CCN2C(=O)N[C@@H](CCc3ccccc3)C(C(C)=O)=C2C)cc(OC)c1OC,-3%,40%,-40%,20,-10%,-24%
O=C(C[n+]1ccccc1)N/N=C/c1cc(Br)cc(Br)c1O,.,27%,-12%,13,22µM*,10µM*
Cc1ccc(NC(=O)Cn2c(=O)ccc3cc(S(=O)(=O)N4CCCC4)ccc32)cc1N(C)C,.,25%[57 µM],2%[59 µM],.,-1%,4%
Cc1nc(N[C@@H](Cc2c[nH]c3ccccc23)C(=O)O)c2oc3ccccc3c2n1,-11%,27%,5.6µM*,.,-23%,56µM*
Cc1ccc(C)c(N2CCN(S(=O)(=O)c3ccc(-c4cnc(C5CC5)o4)cc3)CC2)c1,.,8%,-2%[12.7 µM],.,-25%,-36%
c1ccc(-c2ccccc2OCCCN2CCCCC2)cc1,-5%,-20%,8.9µM*,-7,7.9µM*,?
O=C(Nc1nnc(S(=O)(=O)N2CCOCC2)s1)c1ccccc1Br,-1%,25%,79µM*,-21,-6%,-4%
FC(F)(F)c1ccccc1NC(=S)Nc1ccccc1,.,38%,50µM*,3,-1%,-2%
C/C(CC1CC(COCCC(C)C)OC1=O)=N\NC(N)=S (stereo unspecified),1%,22%,7%[0.501 µM],.,?,?
CC1=C(c2ccc(C)c(C)c2)S(=O)(=O)N=C1N1CCC(C(=O)NCc2ccc(N(C)C)cc2)CC1,.,-29%,4%[59 µM],.,?,?
CC(C)N(Cc1nc(-c2ccc(Cl)cc2)no1)C(=O)c1ccco1,.,30%,-28%[59 µM],.,0%,-18%[57.1 µM]
CCCCC(=O)NC(=S)NNC(=O)CCc1ccccc1,.,38%,32µM*,-7,2%,5%
SMILES,L3MBTL1 inh,HP1b binding inh,G9a inh,PI5P4Ka inh,JMJD2A Tudor inh,BAZ2B block
CC(=O)c1cccc(NC(=O)/C(=C/c2ccco2)NC(=O)c2ccco2)c1,.,16%,74%,0,-18%,0%
CC(=O)Nc1ccc(NC(=O)C(Cc2ccccc2)N2Cc3ccccc3C2=O)cc1 (stereo unspecified),.,1%,-28%[59 µM],.,-15%,-12%
O=C(Cc1cccs1)NC1C(=O)N2C(C(=O)[O-])=C(C[n+]3ccccc3)CSC12 (stereo unspecified),.,.,-43%[2.33 µM],.,.,.
O=S(=O)(c1cccc(C(F)(F)F)c1)N1CCN(c2nc(-c3ccccc3)nc3ccccc23)CC1,.,25%,.,.,-10%,.
Cc1ccc(OCC(=O)N(Cc2ccc(C)o2)C2CCS(=O)(=O)C2)cc1 (stereo unspecified),.,7%,-5%,-6,?,-13%[57.1 µM]
CCc1ccc(NC(=O)CN2C(=O)C3CCCN3c3ccc(S(=O)(=O)N(CC)CC)cc32)cc1 (stereo unspecified),.,26%,?,.,-25%,-23%
NC(=O)C1CCN(C(=O)CSc2ccsc2[N+](=O)[O-])CC1,-12%,23%,?,-12,-22%,-21%
Cc1nnc(SCC(=O)c2cc(C)n(-c3ccc4c(c3)OCO4)c2C)s1,-26%,-22%,?,.,?,45µM*
NC(CSS(=O)(=O)O)=NCCC12CC3CC(CC(O)(C3)C1)C2,7%,?,10µM*,-1,-10%,6%
N#Cc1nc(N(c2ccccc2)c2ccccc2)nc(-n2cccc2)n1,.,-8%[57 µM],.,.,-23%[57.1 µM],.
O=C(NCc1cccc(Cl)c1)NCc1noc2ccccc12,.,38%,-1%[59 µM],.,5%,-3%
O=C(NNC(=S)NCc1ccccc1)c1cccc([N+](=O)[O-])c1,-13%,20%,-42%,9,-28%,-20%
Cc1cc(C)c2c(=O)n(CC(=O)NCCCN3CCOCC3)sc2n1,6%,3.2µM*,1.3µM*,-101*,1.1µM*,?
CC(C)Sc1ncc(Cl)c(C(=O)N(Cc2ccc(N(C)C)cc2)C2CCS(=O)(=O)C2)n1 (stereo unspecified),.,?,?,.,56µM*,45µM*
CCc1c(C(=O)Nc2ccccc2)c(C)[nH]c(=S)c1C#N,.,?,1.6µM*,.,7.1µM*,-8%
C=Cc1ccc(COc2ccc3oc(-c4ccccc4)c(C(=O)OCC)c3c2)cc1,.,139%,91%[59 µM],.,103%,107%

# Screening results as filed in PubChem BioAssay.
